Experimental data: PubChem BioAssay

Experiment: probe aNOTCH3 binding on compound microarray – biochemical, small-molecule microarray, 635/667 nm fluorescence, primary screen (AID 1120);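 note: probe is a biotin-tagged antibody raised against NOTCH3 rather than NOTCH3 protein; score merges spot fluorescence near 667 nm with spot signal to noise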
Settings: higher = more signal

In order of rising composite z-score:
1. C/C=C/[C@H](CCn1cc([C@H](O)c2ccccc2)nn1)[Si](C)(C)c1ccc(OC)cc1  -0.359
2. C=CCC(OC(C)=O)[C@@H]1[C@@H](N(Cc2ccc(-c3cccc(C(F)(F)F)c3)o2)C(=O)Cc2ccc(OC)cc2)c2cc(OCCCO)ccc2N1C(=O)Cc1ccc(OC)cc1 (stereo not given in full)  -0.193
3. Cc1ccc(F)cc1S(=O)(=O)N[C@@H]1CCN(Cc2ccc(C(F)(F)F)cc2)C1  -0.159
4. C=C(/C(=C/C[C@@H](OC(=O)c1ccncc1)c1ccc(CO)o1)c1cc(C(=O)OC)ccc1OC)C(C)C  0.0311
5. CCOC(=O)C1=CC[C@@H](c2cccc(Cl)c2)N(S(=O)(=O)c2ccc(C)cc2)[C@H]1c1ccc(C#N)cc1  0.159
6. CC(C)(C)OC(=O)CC[C@@]1(C(N)=O)N=C(c2ccc(OCCCO)cc2)O[C@@H]1c1ccccc1N=[N+]=[N-]  0.191
7. COCC1C2CC[C@H]3C(OCc4ccc(F)cc4C(F)(F)F)OC[C@]4(C)[C@H]3C2=C(CN4C(=O)OC(C)(C)C)[C@H](C)C1COC (stereo not given in full)  0.202
8. [N-]=[N+]=NCc1ccccc1[C@H]1OC(c2ccc(OCCCO)cc2)=N[C@@]1(Cc1ccccc1)C(=O)NCC(O)CO (stereo not given in full)  0.506
9. NC(=O)NCC#Cc1ccc2c(c1)[C@]1(C(=O)N2)[C@H](c2ccccc2OCCO)N2[C@H](c3ccccc3)[C@H](c3ccccc3)OC(=O)[C@H]2[C@@H]1C(=O)N1CCCCCCC1  1.72
10. O=C1O[C@@H](c2ccccc2)[C@@H](c2ccccc2)N2[C@@H](c3ccc(O)cc3)[C@]3(C(=O)Nc4ccccc43)[C@@H](C(=O)N3CCCCCCC3)[C@H]12  1.82
